Whole data set: some 25,000 sequences, median “ln(normalized median fluorescence intensity)” near 9.7, cut for the highest 2% near 11. Shown is part of a subset that was picked to be rich in the highest values.
What follows are sequences tested on PfAP2-HC AP2 domain (GST-tagged) (assay: gcPBM binding intensity (ln(normalized median fluorescence intensity)); higher = stronger DNA binding).
Procedure, shortened: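 GST-tagged P. falciparum DNA-binding domains produced in E. coli were incubated for 1 h on an Agilent 4 × 180k array of primer-extended double-stranded 36-bp intergenic genomic probes with negative controls. Binding intensity is the highest Masliner-normalised natural-log median intensity across replicate spots of either probe orientation, with bound protein detected by Alexa488 anti-GST antibody at 488 nm.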
In the case of “TACAAATATGGACACACACACATATTTATATTTATA [CACACA_site6420]”, the “gcPBM binding intensity (ln)” value is reported as 11.
For “ATAAAAAAAGGACACACACACATATATTTATTTATA [CACACA_site7438]”, the “gcPBM binding intensity (ln)” value was 10.5.
With “TATATATACATATACACACACACACCCATATATATA [CACACA_site2246]” the “gcPBM binding intensity (ln)” value was 11.1.
For “GGTACATACAGACACACACACAAAAAAAAAAAAATA [CACACA_site6844]”, the “gcPBM binding intensity (ln)” value was 11.2.
In the case of “TGGCAAAATAGGCACACACACATATACATATATATT [CACACA_site1059]”, the “gcPBM binding intensity (ln)” value is reported as 10.3.
With “TATTTTTAATATTTTGCATGCAGTATTTTATAAAAT [TGCATGCA_site250]” the “gcPBM binding intensity (ln)” value was 9.52.
With “TATTTAAAATAATGTGCAAAAGAATAAATAAATAAA [TGCATGCA_negctrl_site194]” the “gcPBM binding intensity (ln)” value was 9.74.
With “AACATATAAAAATATGCACACACAGGAATACAAACA [CACACA_site8127]” the “gcPBM binding intensity (ln)” value was 11.2.
With “ATCAAGCACGAACACACACACACACGCACGCCCACA [CACACA_site6308]” the “gcPBM binding intensity (ln)” value was 11.4.
In the case of “TTGTAGGTAAATATGTGTACGCATTATTATTCTTAA [XGTACX_site216]”, the “gcPBM binding intensity (ln)” value is reported as 9.58.
With “TATAAAAATAGGATTTGTACATATAAAAAAGGAAAA [XGTACX_site8678]” the “gcPBM binding intensity (ln)” value was 9.73.
With “AAAAAACACGCACATACACACAAAAATGTTATAAAT [CACACA_site6188]” the “gcPBM binding intensity (ln)” value was 10.2.
With “TATATACACAGACACACACACACATACACGCACATA [CACACA_site6909]” the “gcPBM binding intensity (ln)” value was 10.5.
For “CATACATACAAACACACACACATATAAATACATACA [CACACA_site4625]”, the “gcPBM binding intensity (ln)” value was 11.2.
“AATAAAAAAGAATATACACACATAAATATAAAATAT [CACACA_site683]” was tested, and the “gcPBM binding intensity (ln)” value was 10.
“TAAAGTATTACAACCACACACACACCCATATATTAT [CACACA_site4159]” was tested, and the “gcPBM binding intensity (ln)” value was 11.1.
For “ATATGTCACTTGTATACACACATATAGATTTCAATC [CACACA_site7519]”, the “gcPBM binding intensity (ln)” value was 9.94.
With “TGCAAGGAACAACACACACACACATAAATGTATATA [CACACA_site8149]” the “gcPBM binding intensity (ln)” value was 11.4.
For “TATATATATATACCAACACACATACATATATATATA [CACACA_site8530]”, the “gcPBM binding intensity (ln)” value was 9.99.
With “TATATATATATATACACACACACACCCCAAAGCGTA [CACACA_site64]” the “gcPBM binding intensity (ln)” value was 11.1.
“AAAAAAAAAAAACACACACACATAGACCTCCAATAG [CACACA_site3562]” was tested, and the “gcPBM binding intensity (ln)” value was 10.3.
For “TAAAAGGATACATATACACACATATATATATATATA [CACACA_site2791]”, the “gcPBM binding intensity (ln)” value was 9.85.
With “TTAAAAATAAAAAATACACACTCTAGTCCATGTAAC [CACACA_site3640]” the “gcPBM binding intensity (ln)” value was 10.1.
“AAGGAATAATATAAAACACACACATAAATATAAATA [CACACA_site9115]” was tested, and the “gcPBM binding intensity (ln)” value was 11.4.
“AATATAATATAATGCACACATAAAAAAAAAATCAAA [CACACA_site122]” was tested, and the “gcPBM binding intensity (ln)” value was 9.89.
In the case of “TATAATATTATACATAGTACACATCACACATCGCAA [XGTACX_site4650]”, the “gcPBM binding intensity (ln)” value is reported as 9.99.
With “CATTTGCCCAGGCACACACACATAAAAAGAAAAATA [CACACA_site356]” the “gcPBM binding intensity (ln)” value was 10.2.
“TATGAAAAAATATATACACACATAATAAAGGTATAT [CACACA_site3737]” was tested, and the “gcPBM binding intensity (ln)” value was 9.9.
“ATAAATATTGGGTGCACACACATAATATATATATAT [CACACA_site2272]” was tested, and the “gcPBM binding intensity (ln)” value was 10.2.
“TTTTATCATATTTATTGTACACATAATATACATATC [XGTACX_site1145]” was tested, and the “gcPBM binding intensity (ln)” value was 9.99.
With “AAAAAAAATACATACACACACACACCCACATATATA [CACACA_site3561]” the “gcPBM binding intensity (ln)” value was 10.6.
“TTTTTAATTAACTTTGTAAACTTATATATATATATA [TGCATGCA_negctrl_site311]” was tested, and the “gcPBM binding intensity (ln)” value was 9.6.
“ATATAATTATAAAATAAACACACATATATATTTATA [CACACA_site8039]” was tested, and the “gcPBM binding intensity (ln)” value was 9.91.
In the case of “CTATAATAATAAAGTGAACACACACCGATAATATAT [CACACA_site9377]”, the “gcPBM binding intensity (ln)” value is reported as 10.1.
“AGTATACTCGGACACACACACACATATATATATATA [CACACA_site5031]” was tested, and the “gcPBM binding intensity (ln)” value was 11.7.
In the case of “ATAATAAAAAAAAATGCACACATATATATATATATA [CACACA_site8766]”, the “gcPBM binding intensity (ln)” value is reported as 9.8.
In the case of “ACATCAAGCAGACACACACACACACGCACACGCACA [CACACA_site6309]”, the “gcPBM binding intensity (ln)” value is reported as 11.2.
For “ACAGTATATTAAAAAATACACACGTATTATATCTAC [CACACA_site2640]”, the “gcPBM binding intensity (ln)” value was 9.83.
“AAGACACAAAAACACACACACATACATACATACATA [CACACA_site454]” was tested, and the “gcPBM binding intensity (ln)” value was 10.3.
With “AAAAAAAAAAAATACACACACATAAAAAAAAAAATA [CACACA_site1858]” the “gcPBM binding intensity (ln)” value was 10.9.
In the case of “TATACAGATATATATACACACATATATATAAATACA [CACACA_site4383]”, the “gcPBM binding intensity (ln)” value is reported as 9.97.
For “TATTAAATTATATAGACACACATTATATATATATAT [CACACA_site4345]”, the “gcPBM binding intensity (ln)” value was 9.78.
For “TATAGACAAACACATACATGCATACATACATACATA [TGCATGCA_site273]”, the “gcPBM binding intensity (ln)” value was 9.75.
In the case of “AACTCACGAGGACACACACACATATATATATATATA [CACACA_site4711]”, the “gcPBM binding intensity (ln)” value is reported as 10.2.

From the supplement of paper PMC11417369
